These results are taken from PubChem BioAssay AID434970 (Sanford-Burnham Center for Chemical Genomics, 2010).

About 310 (2.8%) of roughly 11,000 compounds were called active. Cut-off read from the data, not from the text of the source: active = activity change below about -85%; inactive = the rest. The sample as a whole holds a higher share of actives than the screen did.

The assay concerns intestinal alkaline phosphatase [Mus musculus]. The assay can be described thus: mouse intestinal phosphatase enzyme activation – biochemical, luminescence, single concentration, confirmation (AID 434970). The note with it: purified mouse IAP, CDP-Star luminescence, 30 min, at 10 µM; activation factor: measured here: IAP activation factor, stronger effect = higher value; activity change, negative = activation: stronger effect = lower value.
As for `CCOC(=O)c1ccc(NC(=O)c2ccc3c(c2)OCO3)cc1`, the activation factor was 0.959 and the activity change, negative = activation is 4.1% (inactive).
Turning to `COc1ccccc1C(=O)N1CCN=C1SC`, the activation factor amounted to 0.943 and the activity change, negative = activation is 5.75% (inactive).
For `CSc1ccc(-c2nc(CSCC(=O)NCCCN3CCOCC3)c(C)o2)cc1`, in that order: 0.847 and 15.3% (inactive).
For `COc1cccc(NC(=O)Nc2ccc(C)c(Cl)c2)c1`, in that order: 2.17 and -117% (active).
For `COc1cc(C2CC(=O)Oc3ccc(C(C)(C)C)cc32)cc(OC)c1OC` (centres undefined), in that order: 1.07 and -6.8% (inactive).
With `CC(C)c1ccc(N(CC(=O)Nc2ccc(S(=O)(=O)N3CCOCC3)cc2)S(C)(=O)=O)cc1`, the activation factor was determined as 1.12 and the activity change, negative = activation is -12.1% (inactive).
With `CCN(CC)S(=O)(=O)c1cccc(-c2nnc(SCC(=O)c3cc(C)n(C)c3C)o2)c1`, the activation factor came to 0.772 and the activity change, negative = activation was 22.8% (inactive).
For `O=C(CSc1nnc(-c2cccs2)n1-c1cccc(Cl)c1)c1cccc2c1OCCO2`, in that order: 0.901 and 9.9% (inactive).
For `Cc1cccc(NC(=O)NCCCCc2ccccc2)c1`, the activation factor worked out at 2.38 and the activity change, negative = activation was -138% (active).
For `OC(c1cccc(OCc2ccccc2)c1)c1nnc(-c2ccccc2)o1` (centres undefined), in that order: 1.03 and -3.4% (inactive).
Regarding `Cc1ccc(NC(=O)NCC2CCN(Cc3cccc(Cl)c3)CC2)c(Cl)c1`, the activation factor was determined as 2.2 and the activity change, negative = activation is -120% (active).
For `CCn1nnnc1SCC(=O)c1cccc(OC)c1`, in that order: 0.96 and 4.05% (inactive).
For `CC(NC(=S)Nc1ccc(S(=O)(=O)N2CCOCC2)cc1)C1CC2CCC1C2` (centres undefined), in that order: 2.45 and -145% (active).
In the case of `O=C(Nc1cc(Cl)cc(Cl)c1)N1CCCC1`, the activation factor came out at 1.62 and the activity change, negative = activation was -62.2% (inactive).
For `CC(C)c1ccc(CN2CCC(C(=O)NCc3cccnc3)CC2)cc1`, in that order: 1.04 and -4.3% (inactive).
Take `Cc1cccc(NC(=O)c2cn(-c3ccccc3)nc2-c2ccccc2)c1`: the activation factor was 1.64 and the activity change, negative = activation was -64% (inactive).
Turning to `COC(=O)c1sccc1NC(=O)C12CC3CC(CC(C3)C1)C2`, the activation factor was 1.03 and the activity change, negative = activation is -2.7% (inactive).
For `O=C(O)CC(c1cccc(Cl)c1)n1cccc1` (centres undefined), in that order: 0.964 and 3.65% (inactive).
For `COc1cc(C(=O)NC2CC3CCCC(C2)N3CC(=O)Nc2ccccc2)cc(OC)c1OC` (centres undefined), in that order: 1.07 and -6.8% (inactive).
`Cc1ccc(-c2nnn(CC(=O)N3CCCc4ccccc43)n2)cc1`: the activation factor stood at 1.06 and the activity change, negative = activation was -6.35% (inactive).
For `CC(=O)c1c(C)[nH]c(C(=O)N2CCN(c3cc(Cl)ccc3C)CC2)c1C`, in that order: 1.14 and -13.5% (inactive).
Take `Cc1cc(C)c(CN2CCN(C(=O)Cn3cnc(C(=O)Nc4ccc(C)c(C)c4)n3)CC2)c(C)c1`: the activation factor was 1.13 and the activity change, negative = activation was -13.2% (inactive).
For `O=C(c1ccc(Cn2c(=O)[nH]c3ccccc3c2=O)cc1)N1CCN(c2ccc(F)cc2)CC1`, in that order: 1 and 0.05% (inactive).
For `Cc1ccc(CNC(=O)Nc2ccc3c(c2)N(C)C(=O)CS3)cc1`, in that order: 1.78 and -78% (inactive).
For `CCN(CC)S(=O)(=O)c1ccc2c(c1)nc(SCc1nc3ccsc3c(=O)[nH]1)n2CC`, in that order: 0.992 and 0.85% (inactive).
With `Clc1ccc2nc(C3CCN(Cc4nnnn4C4CCCCC4)CC3)[nH]c2c1`, the activation factor is 1.15 and the activity change, negative = activation was -14.6% (inactive).
In the case of `CCOc1ccc(-n2cc(C(=O)Nc3ccc(Cl)cn3)c3cc(OC)c(OC)cc3c2=O)cc1`, the activation factor stood at 0.946 and the activity change, negative = activation was 5.4% (inactive).
`N#Cc1c2c(c(NCc3cccnc3)n3c1nc1ccccc13)CCC2`: the activation factor was 0.779 and the activity change, negative = activation was 22.1% (inactive).
For `Cc1csc(NC(=O)Nc2ccc(Cl)cc2)n1`, in that order: 1.11 and -11.1% (inactive).
For `Cc1cc(NCCCn2ccnc2)n2c(nc3ccccc32)c1C#N`, in that order: 1.02 and -2.25% (inactive).
For `Cc1cccc(NC(=O)NCCc2c[nH]c3ccccc23)c1`, in that order: 1.72 and -71.8% (inactive).
For the compound `O=C(NC1CCCC1)C(c1ccc(F)cc1)N(Cc1ccc(F)cc1)C(=O)c1ccn[nH]1` (centres undefined), the activation factor is 2.05 and the activity change, negative = activation was -105% (active).
In the case of `CCCCN1CCS(=O)(=O)N(Cc2ccccc2Br)CC(C(=O)OC)C1` (centres undefined), the activation factor came to 0.992 and the activity change, negative = activation is 0.8% (inactive).
Turning to `Cc1cc(C)n2cc(CSc3nnnn3-c3ccccc3)nc2n1`, the activation factor stood at 0.946 and the activity change, negative = activation was 5.45% (inactive).
For `O=P(OC1CCS(=O)(=O)C1)(c1ccccc1)c1ccccc1` (centres undefined), in that order: 0.921 and 7.85% (inactive).
For `COc1ccc(NC(=O)C2CCN(c3nnnn3-c3ccccc3)CC2)cc1`, in that order: 0.976 and 2.45% (inactive).
On to `CCN([C@H](CO)CC(C)C)S(=O)(=O)c1ccccc1`, for which the activation factor turned out to be 1.09 and the activity change, negative = activation was -8.75% (inactive).
With `C[C@H](CO)N1C[C@H](C)[C@@H](CN(C)S(=O)(=O)c2ccc(F)cc2)Oc2ccc(NC(=O)Nc3ccc4c(c3)OCO4)cc2C1=O`, the activation factor was determined as 1.82 and the activity change, negative = activation is -81.6% (inactive).
In the case of `CC(C)OC(=O)NCCOC(=O)Nc1cccc(Cl)c1`, the activation factor was determined as 2.12 and the activity change, negative = activation was -112% (active).
For `Cc1cccc(NC(=S)NCCN(C2CCCCC2)C2CCCC2)c1`, in that order: 1.23 and -23.1% (inactive).
For `CCOC(=O)c1ccc(NC(=O)NCCc2ccccc2OC)cc1`, in that order: 2.01 and -101% (active).
Consider `O=C(CN1CCN(Cc2ccc(Cl)cc2)CC1)N/N=C/c1ccncc1`, for which the activation factor came out at 0.975 and the activity change, negative = activation is 2.5% (inactive).
